As usually defined, the Kd is the free concentration of one partner at which half of the binding sites on the other are occupied at equilibrium, for simple one-to-one binding. The low end stands for a tighter complex, the high end for a looser complex.

This assay has as its target T1, Slp1-FL (Drosophila melanogaster, UniProt P32030).
T1 sequence: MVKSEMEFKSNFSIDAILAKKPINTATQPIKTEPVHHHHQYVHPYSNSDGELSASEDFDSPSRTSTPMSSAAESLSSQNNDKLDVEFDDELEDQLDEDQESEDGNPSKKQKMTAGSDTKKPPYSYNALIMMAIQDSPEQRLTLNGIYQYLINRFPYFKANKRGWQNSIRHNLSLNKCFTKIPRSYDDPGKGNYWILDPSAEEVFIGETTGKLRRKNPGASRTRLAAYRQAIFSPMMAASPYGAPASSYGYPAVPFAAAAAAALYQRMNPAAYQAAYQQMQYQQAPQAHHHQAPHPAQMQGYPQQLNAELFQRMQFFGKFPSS
The assay can be described thus: FP; 33 mM phosphate pH 7.0, 90 mM NaCl, 0.01% Tween 20, 0.1 mM DTT, 0.5% agarose; room temperature. Conditions: tags: N-GST (pGEX-6P-1, kept); dsDNA, one strand shown.
Regarding ACGTGTTCACACTTA, the binding signal was 37.4 Kd / Kd of best base at the position. With ACGTGCTTACACTTA, the binding signal was 16.8 Kd / Kd of best base at the position. On the same count and under the same terms, as for AAGTGTTTACACTTA, the figure is 8.32 Kd / Kd of best base at the position. Same read-out and setting: the value for ACTTGTTTACACTTA was 1.09 Kd / Kd of best base at the position; that for ACGTGTTTACACCTA was 2.68 Kd / Kd of best base at the position; that for ACGTGTTTATACTTA was 2.63 Kd / Kd of best base at the position. Still for that read-out and setting: the value for ACGTGTCTACACTTA was 22.3 Kd / Kd of best base at the position. With CCGTGTTTACACTTA, the binding signal was 1.25 Kd / Kd of best base at the position.

With ACGTGTTTACATTTA, the binding signal is 1.28 Kd / Kd of best base at the position. Same read-out and setting: the value for ACGTGGTTACACTTA was 14.4 Kd / Kd of best base at the position; that for ACGTGTTGACACTTA was 5.44 Kd / Kd of best base at the position.

Consider ACGAGTTTACACTTA, for which the binding signal is 30.1 Kd / Kd of best base at the position. Still for that read-out and setting: the value for ACATGTTTACACTTA was 1.13 Kd / Kd of best base at the position.

In the case of ACGTGTTTACACTTA, the Kd is ~17 nM. For the sequence ACGTGTTTACAATTA, the binding signal was 2.79 Kd / Kd of best base at the position. On the same count and under the same terms, as for ACGTGTTTTCACTTA, the figure is 13 Kd / Kd of best base at the position. Still for that read-out and setting: as for ACGTGTTTAAACTTA, the figure is 44.8 Kd / Kd of best base at the position. In the case of ACGTGTATACACTTA, the binding signal is 19.4 Kd / Kd of best base at the position. Same read-out and setting: the value for ACGTGTTTACTCTTA was 2.44 Kd / Kd of best base at the position; that for ACCTGTTTACACTTA was 3.03 Kd / Kd of best base at the position. Still for that read-out and setting: the value for ACGTGTGTACACTTA was 7.74 Kd / Kd of best base at the position. The same measure, in the same setting: the value for ATGTGTTTACACTTA was 1.95 Kd / Kd of best base at the position. For ACGTGTTTCCACTTA, the binding signal was 15.2 Kd / Kd of best base at the position. Take GCGTGTTTACACTTA: the binding signal was 1.21 Kd / Kd of best base at the position. Take ACGTTTTTACACTTA: the binding signal was 21.2 Kd / Kd of best base at the position. Still for that read-out and setting: the value for ACGTGTTTACAGTTA was 2.11 Kd / Kd of best base at the position.

In the case of ACGTGTTTACACTTC, the binding signal was 1.33 Kd / Kd of best base at the position. ACGTGTTTACACTGA: the binding signal was 1.18 Kd / Kd of best base at the position.

Regarding ACGTGTTTACGCTTA, the binding signal was 1.83 Kd / Kd of best base at the position. As for ACGTGTTTACACTTT, the binding signal is 1.35 Kd / Kd of best base at the position.

For the sequence ACGTGATTACACTTA, the binding signal is 19 Kd / Kd of best base at the position. On to ACGGGTTTACACTTA, for which the binding signal was 20.1 Kd / Kd of best base at the position. For the sequence ACGCGTTTACACTTA, the binding signal was 14.2 Kd / Kd of best base at the position.

With ACGTCTTTACACTTA, the binding signal is 68.8 Kd / Kd of best base at the position. As for ACGTGTTTACACGTA, the binding signal was 2.9 Kd / Kd of best base at the position. The same measure, in the same setting: as for ACGTGTTAACACTTA, the figure is 14 Kd / Kd of best base at the position; as for AGGTGTTTACACTTA, 1.71 Kd / Kd of best base at the position; as for ACGTGTTTACACTAA, 10.7 Kd / Kd of best base at the position. On the same count and under the same terms, the value for ACGTGTTTACCCTTA was 2.19 Kd / Kd of best base at the position.

The values above are taken from publication PMC5913336, “True equilibrium measurement of transcription factor-DNA binding affinities using automated polarization microscopy”.
